Measurements as given in the supplement of paper PMC8975748.
Where a name gives a salt, the structure may show the parent alone.

test system: Saccharomyces cerevisiae BY4741 SeMeCo community; experiment: z-score of subpopulation abundance vs DMSO median, subpopulation auxotrophic for HLU; higher = larger share of this subpopulation than in DMSO controls; conditions: 10 µM; 24 h; SM minimal medium; subpopulation (auxotrophy): HLU
Summary of the method: (§1)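 A community of Saccharomyces cerevisiae BY4741 was built from four plasmids that each restored one auxotrophy and encoded a distinct fluorescent protein. Pre-grown overnight to OD600 1.0 and diluted to 0.3, it was dispensed at 70 µl into 384-well plates acoustically predosed with library drugs for a final 10 µM, and grown 24 h in minimal SM medium. Cells were then paraformaldehyde-fixed and imaged by automated confocal microscopy. Thresholds and autofluorescence correction came from single-auxotroph fluorescent strains, and each subpopulation's abundance was scored as a z-score relative to the vehicle-well median.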

SMILES	z-score of subpopulation abundance
CC[N+](CC)(CC)CC [Tetraethylammonium bromide]	0.38
CCC1(c2ccccc2)C(=O)NCNC1=O [Primidone]	-0.29
CCCCOc1cc(C(=O)OCCN(CC)CC)ccc1N [Oxybuprocaine HCl]	-0.16
C[N+]1(C)[C@@H]2CC[C@H]1C[C@@H](OC(=O)C(O)c1ccccc1)C2 (stereo not given in full) [Homatropine Methylbromide]	0

test system: Saccharomyces cerevisiae BY4741 SeMeCo community; experiment: z-score of subpopulation abundance vs DMSO median, subpopulation auxotrophic for HLM; higher = larger share of this subpopulation than in DMSO controls; conditions: 10 µM; 24 h; SM minimal medium; subpopulation (auxotrophy): HLM
Summary of the method: as §1

SMILES	z-score of subpopulation abundance
CC(C)NC(=N)NC(=N)Nc1ccc(Cl)cc1 [Proguanil]	-0.27
Nc1nc(O)c2ncn(CCC(CO)CO)c2n1 [Penciclovir]	-0.62
C=CC(C)(O)CCC=C(C)C (stereo not given) [Linalool]	-0.24
O=C(N[C@H](CO)[C@H](O)c1ccc([N+](=O)[O-])cc1)C(Cl)Cl [Chloramphenicol]	0.01
CCCN1CCCC[C@H]1C(=O)Nc1c(C)cccc1C [Ropivacaine]	-0.22
Cc1onc(-c2ccccc2)c1-c1ccc(S(N)(=O)=O)cc1 [Valdecoxib]	-0.74
CN1[C@@H]2CC[C@H]1C[C@@H](OC(=O)c1c[nH]c3ccccc13)C2 [Tropisetron]	1.12
CC[C@H]1OC(=O)[C@H](C)[C@@H](O[C@H]2C[C@@](C)(OC)[C@@H](O)[C@H](C)O2)[C@H](C)[C@@H](O[C@@H]2O[C@H](C)C[C@H](N(C)C)[C@H]2O)[C@](C)(O)C[C@@H](C)/C(=N\OCOCCOC)[C@H](C)[C@@H](O)[C@]1(C)O [Roxithromycin]	-0.45
COc1ccccc1N1CCN(CCCNc2cc(=O)n(C)c(=O)n2C)CC1 [Urapidil HCl]	-0.67
O=C(O)c1cc(-c2ccc(F)cc2F)ccc1O [Diflunisal]	-0.45
C=C[C@H]1CN2CC[C@H]1C[C@H]2[C@H](O)c1ccnc2ccc(OC)cc12 [Quinine HCl Dihydrate]	0.48
Cc1nc(=O)c2cc(CN(C)c3ccc(C(=O)N[C@@H](CCC(=O)O)C(=O)O)s3)ccc2[nH]1 [Raltitrexed]	-0.97
CC(C)Cc1ccc(C(C)C(=O)O)cc1 (stereo not given) [Ibuprofen Lysine]	-0.36
CN(C)CCc1c[nH]c2ccc(C[C@H]3COC(=O)N3)cc12 [Zolmitriptan]	-0.12
C[C@]12CC[C@@H]3c4ccc(O)cc4C[C@@H](CCCCCCCCC[S+]([O-])CCCC(F)(F)C(F)(F)F)[C@H]3[C@@H]1CC[C@@H]2O (stereo not given in full) [Fulvestrant]	0.89
COc1ccc(NS(=O)(=O)c2ccc(N)cc2)nn1 [Sulfamethoxypyridazine]	-1.06

SMILES	z-score of subpopulation abundance
CNCCCN1c2ccccc2CCc2ccccc21 [Desipramine Hydrochloride]	-0.1
Oc1ccc([C@H]2COc3cc(O)ccc3C2)cc1 [Equol]	-0.88
Cc1[nH]c(=O)c(C#N)cc1-c1ccncc1 [Milrinone]	-0.75
Cc1ccc(O)c([C@H](CCN(C(C)C)C(C)C)c2ccccc2)c1 [Tolterodine tartrate]	-0.01
CCN(CC)CCOC(=O)c1ccc(N)cc1 [Procaine]	-1.03
O=C(O)c1cc(/N=N/c2ccc(O)c(C(=O)O)c2)ccc1O [Olsalazine Sodium]	-1.25
CCC(C)(Oc1ccc(C2(c3ccc(OC(C)(CC)C(=O)O)cc3)CCCCC2)cc1)C(=O)O (stereo not given) [Clinofibrate]	2.85
CN(C)[C@@H]1C(=O)C(C(N)=O)=C(O)[C@@]2(O)C(=O)C3=C(O)c4c(O)ccc(Cl)c4[C@@H](O)[C@H]3C[C@@H]12 [Demeclocycline HCl]	-0.17
COc1cc2c(cc1OC)C(=O)C(CC1CCN(Cc3ccccc3)CC1)C2 (stereo not given) [Donepezil]	-0.14
CCn1cc(C(=O)O)c(=O)c2cc(F)c(N3CCNCC3)nc21 [Enoxacin]	-0.64
NC(=O)[C@@H]1CC[C@@H]2CN1C(=O)N2OS(=O)(=O)O [Avibactam sodium]	0.54
CN1[C@@H]2CC[C@H]1C[C@@H](OC(c1ccccc1)c1ccccc1)C2 [Benztropine mesylate]	-0.44
C#C[C@]1(O)CC[C@H]2[C@@H]3CCC4=CCCC[C@@H]4[C@H]3CC[C@@]21C [Lynestrenol]	-0.46
CC(C)(C)C(=O)OCOC(=O)[C@@H]1N2C(=O)[C@@H](/N=C/N3CCCCCC3)[C@H]2SC1(C)C [Pivmecillinam hydrochloride]	-0.52
OC(c1ccccc1)(c1ccccc1)C12CC[N+](CCOCc3ccccc3)(CC1)CC2 [Umeclidinium bromide]	0.44
